Data published in paper PMC4336329 (PLoS ONE, 2015).
Out of some 310,000 compounds screened, about 14,000 (4.5%) showed an effect of 50% or more. Effects have a minus sign here. The sample holds strong results, similar compounds and a random draw of the others, so the mix is not that of the screen.

Molecular target: human ether-à-go-go-related gene (hERG) potassium channel (human, UniProt Q12809)
Assay: primary screen, population patch clamp on CHO cells stably expressing hERG; higher = less effect of the substance
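Also: peak tail current of the secondary pulse compared with the same well before compound.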

Chain of human ether-à-go-go-related gene (hERG) potassium channel (Q12809 whole entry, looked up): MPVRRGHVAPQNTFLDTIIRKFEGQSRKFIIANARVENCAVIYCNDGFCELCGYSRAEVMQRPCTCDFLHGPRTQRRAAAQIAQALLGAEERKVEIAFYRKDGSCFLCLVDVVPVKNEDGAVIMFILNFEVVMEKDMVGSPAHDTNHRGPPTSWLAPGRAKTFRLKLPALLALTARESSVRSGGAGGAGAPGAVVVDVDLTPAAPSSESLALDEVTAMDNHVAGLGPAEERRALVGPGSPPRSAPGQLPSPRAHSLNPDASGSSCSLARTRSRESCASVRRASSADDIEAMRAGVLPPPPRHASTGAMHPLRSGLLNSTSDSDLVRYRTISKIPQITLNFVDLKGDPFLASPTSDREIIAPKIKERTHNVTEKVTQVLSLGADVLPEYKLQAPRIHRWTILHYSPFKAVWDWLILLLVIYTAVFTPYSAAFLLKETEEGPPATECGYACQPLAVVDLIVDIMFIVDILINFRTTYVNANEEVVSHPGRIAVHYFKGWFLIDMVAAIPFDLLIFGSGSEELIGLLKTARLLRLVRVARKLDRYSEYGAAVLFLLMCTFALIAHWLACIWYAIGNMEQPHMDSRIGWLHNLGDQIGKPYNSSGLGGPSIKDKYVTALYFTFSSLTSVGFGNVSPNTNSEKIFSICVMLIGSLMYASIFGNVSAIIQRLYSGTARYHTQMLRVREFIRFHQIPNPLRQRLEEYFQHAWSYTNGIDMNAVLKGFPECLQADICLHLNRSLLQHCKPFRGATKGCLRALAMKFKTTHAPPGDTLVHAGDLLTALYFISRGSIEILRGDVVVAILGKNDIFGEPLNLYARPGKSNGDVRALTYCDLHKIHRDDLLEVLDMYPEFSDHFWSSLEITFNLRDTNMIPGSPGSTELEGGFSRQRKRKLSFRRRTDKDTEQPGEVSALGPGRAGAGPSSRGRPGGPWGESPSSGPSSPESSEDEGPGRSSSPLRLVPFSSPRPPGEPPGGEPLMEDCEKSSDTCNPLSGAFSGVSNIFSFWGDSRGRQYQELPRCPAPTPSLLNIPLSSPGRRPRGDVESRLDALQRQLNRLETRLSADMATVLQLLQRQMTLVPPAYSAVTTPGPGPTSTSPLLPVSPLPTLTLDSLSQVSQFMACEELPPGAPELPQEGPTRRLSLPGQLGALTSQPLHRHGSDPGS

SMILES | hERG current change (%, negative = inhibition) at 10uM
O=C(c1ccc2oc(Cc3ccc(Cl)cc3)nc2c1)N1CC[C@H](O)C1 | 4.21%
C=CCNc1nc(Nc2ccc([N+](=O)[O-])cc2)nc(N2CCCC2)n1 | -23.8%
COc1ccc2c(c1)CCCN2C(N)=O | 17.4%
CC(=O)c1cccc(Nc2cc(C)nc3ccccc23)c1.Cl | -64%
COc1ccc(CN2CCCC(C(=O)c3ccc(Cl)cc3)C2)c(OC)c1 (centres unmarked) | -75.2%
O=C(COc1ccc(-c2ccccc2)cc1)N1CCN(C(=O)c2cccs2)CC1 | -41.8%
O=[N+]([O-])c1ccc(Sc2cc[n+]([O-])c3ccccc23)c([N+](=O)[O-])c1 | -65.3%
COc1ccccc1Oc1ccccc1C(=O)O | 0.941%
CC(NC(=O)C1CCN(C(=O)c2ccc(F)cc2)CC1)c1ccc(-n2ccnc2)cc1 (centres unmarked) | -64.7%
CCOc1ccc(NC(=O)NC(C)c2ccc3c(c2)OCO3)cc1 (centres unmarked) | 21.3%
O=C(NCCc1ccc(F)cc1)NC12CC3CC(CC(C3)C1)C2 | -13.4%
COc1cccc(-c2cc(C(=O)NCCc3ccccc3)no2)c1 | 11.9%
CCN(CC)CCNCC(=O)Nc1ccc(Oc2ccccc2)cc1 | -70.5%
CSCC[C@H](NC(=O)OC(C)(C)C)c1nnc(SCC(=O)Nc2c(C)cccc2C)o1 | -14.5%
Cc1c(C(=O)NCCc2ccccc2)oc2ccccc12 | 1.98%
Cc1cc(C)c2c(N)c(C(=O)NC3CC3)sc2n1 | 8.51%
CCOCCCNC(=O)Cc1ccc(-n2c(CC)nc3cccnc32)cc1 | -8.18%
C=CCn1c(SCc2ccccc2)nc2c1c(=O)[nH]c(=O)n2C | -21.6%
O=S(=O)(NCCCc1ccccc1)c1ccccc1 | 10.3%
Cc1ccc(/C=C/C(=O)N(Cc2cccs2)C2CCS(=O)(=O)C2)cc1 (centres unmarked) | -79%
CCOC(=O)c1ncn2c1[C@@H]1CCNC1C(=O)c1cc(OC)ccc1-2 (some centres unmarked) | -68.4%
COc1ccc(/C=N/NC(=O)c2cccnc2)cc1CN1CCOCC1 | 13.6%

SMILES | hERG current change (%, negative = inhibition) at 10uM
COc1ccccc1N1C(=O)CC(N2CCN(c3ccc(F)cc3)CC2)C1=O (centres unmarked) | -1.99%
Cc1cccn2c(=O)c(/C=C(\C#N)C(=O)NCc3ccco3)c(N3CCCCCC3)nc12 | -36.5%
O=C(Nc1ccc2c(c1)CCC2)Nc1ccc(F)cc1F | 15.5%
NC(=O)c1nsc(C(=O)N(c2ccc3c(c2)OCO3)C(C(=O)NCC2CCCO2)c2ccc(F)cc2)c1N (centres unmarked) | -8.25%
CN(C)CCNC(=O)c1cc2sc3ccccc3c2s1.Cl | -31.5%
COc1cc(CCC(=O)N2CCN(c3cccc(C)c3C)CC2)cc(OC)c1OC | -2.88%
O=C(O)c1ccccc1C(=O)N1N=C(c2ccccc2)CC1c1ccccc1O (centres unmarked) | 6.81%
O=c1cc(CSc2ccc(Cl)cc2)nc(-c2ccccc2)[nH]1 | -59.7%
CC1=NN(C(C#N)c2ccc(F)cc2)C(c2ccccc2)C1 (centres unmarked) | 4.44%
COc1ccc(-c2csc(N(CCCN3CCOCC3)C(=O)c3ccco3)n2)cc1.Cl | -32.4%
Cc1cccc(NC(=O)c2ccc(Cl)c(S(=O)(=O)N3CCCCCC3)c2)n1 | -25.1%
CCOc1cccc2sc(N(CCN(C)C)C(=O)c3cc4ccccc4cc3OC)nc12.Cl | -68.1%
CCCCCOC(=O)c1c(N)n(CCOC)c2nc3ccccc3nc12 | -70.2%
CCC1CCCCN1S(=O)(=O)c1ccc(C(=O)N(CCCN(C)C)c2nc3cc4c(cc3s2)OCO4)cc1.Cl (centres unmarked) | -56%
CCOC(=O)c1cnc2ccc(OCC)cc2c1NCCN1CCOCC1.Cl | -67.9%
Cc1ccc(CSc2nnc(-c3ccncc3)n2C)cc1 | 4.36%
O=C(CSc1ccccc1Cl)N1CCC(c2nc3ccccc3s2)CC1 | -7.4%
Cc1ccc(C(=O)N/C(=C\c2cccs2)C(=O)NCCCn2ccnc2)cc1 | -70.3%
c1cnc2c(SCc3ccc(-c4nnco4)cc3)cccc2c1 | 1.45%
CC1(C)CC(=O)C=C(NCCO)C1 | -0.4%
CC(=O)NC(Cc1cccc(F)c1)C(=O)NC1CCN(c2nnnn2-c2ccccc2)CC1 (centres unmarked) | -5.71%
COC(=O)c1nc2nc(C)cc(=O)n2[nH]1 | 20.2%

SMILES | hERG current change (%, negative = inhibition) at 10uM
COC(=O)C(C)N(C#N)c1nc(C)cc(C)n1 (centres unmarked) | 8.78%
Cc1ccc(C)c(NC(=O)c2sc(Cl)nc2-c2ccccc2)c1 | 13.9%
Cn1cc(CN2CCN(Cc3ccccc3)CC2)c(-c2cccc(Cl)c2)n1 | -53%
CC(NC(=O)c1ccc(CS(C)(=O)=O)cc1)c1cccc2ccccc12 (centres unmarked) | 10.1%
O=C(Oc1cccc([N+](=O)[O-])c1)C1CCN(C(=O)c2ccc(F)cc2)CC1 | -41%
CN1CCC(OC(=O)c2cccc(F)c2)CC1.Cl | -0.186%
O=C(O)c1cc(-c2cccs2)nc2ccc(F)cc12 | 13.2%
CCC(C)N(C)Cc1cccc(C2(O)CCN(S(=O)(=O)c3ccc(F)cc3)CC2)c1 (centres unmarked) | -69.3%
CCCN1C(=O)C(NS(=O)(=O)c2ccc(N)cc2)(C(F)(F)F)C(C(=O)OC)=C1C (centres unmarked) | 10.1%
O=C(NCCNC1CCC(c2ccccc2)CC1)c1cccs1 (centres unmarked) | -35.2%
COc1ccc(S(=O)(=O)N2CCC3(CC2)CC(=O)c2ccccc2O3)cc1C | -3.6%
OC(CNCc1ccc(F)cc1)(c1ccccc1)c1ccc(F)cc1 (centres unmarked) | -33.8%
CCSc1nnc(NC(=O)C2Cc3ccccc3CN2C(=O)c2ccco2)s1 (centres unmarked) | -10.3%
COc1cccc(=O)c2c(C)n(-c3ccc(C(=O)O)cc3)c(C)c12 | 6.33%
Cc1ccc(C)c(NC(=O)CN(C)C(=O)CN2C(=O)C3CCCCC3C2=O)c1 (centres unmarked) | 10%
COCCN1CCN(Cc2cn(C)nc2-c2cccc(Cl)c2)CC1 | -15.7%
Cc1ccc(S(=O)(=O)CCC(=O)OCC(=O)c2c[nH]c3ccccc23)cc1 | -8.93%
Cc1ccn2cc(-c3cccc(NC(=O)c4cccs4)c3)nc2c1 | -48.7%
CCC(C)NCCCOc1cc(Cl)ccc1Cl.O=C(O)C(=O)O (centres unmarked) | -42.3%
CNC(=S)N/N=C/C1=CCC2CC1C2(C)C (centres unmarked) | -3.84%
O=C(Nc1cc(-c2ccccc2)sc1C(=O)O)c1cccc(F)c1 | 33.5%
Cc1ccccc1OCC(O)Cn1nnc2ccccc21 (centres unmarked) | 5.21%

SMILES | hERG current change (%, negative = inhibition) at 10uM
COc1cc2c(c(O)c1OC)C(=O)C(OC)CCC2 (centres unmarked) | -3.32%
FC(F)(F)Oc1ccc(NC(=S)NCc2ccccc2)cc1 | 4.62%
COc1cc(C(=O)Nc2nc3ccccc3[nH]2)ccc1OC(F)F | 18%
CCN1CCCC1CN(Cc1cc2c(C)cc(C)cc2[nH]c1=O)C(=O)NC1CCCCC1 (centres unmarked) | -76%
O=C1COc2ccc(C(=O)COC(=O)c3ncc(Cl)c(Cl)c3Cl)cc2N1 | 36.6%
Cc1ccc(CNC(=O)COC(=O)C2CCN(S(=O)(=O)c3cccs3)CC2)cc1 | -50.5%
NNc1n[nH]c(=S)n1N | 15.2%
O=C(C1COc2ccccc2O1)N1CCN(c2nc3ccc([N+](=O)[O-])cc3s2)CC1 (centres unmarked) | -29.8%
CCN1CCN(C(=S)Nc2cc(C(=O)OC)ccc2C(=O)OC)CC1 | 16.9%
COc1ccc(OC)c(C2=NOC(C(=O)NCc3cccs3)C2)c1 (centres unmarked) | -13.5%
OC1CCCN(Cc2ccc3ccc4cccc5ccc2c3c45)C1 (centres unmarked) | -4.79%
COc1cc(OC)cc(C(=O)Nc2cccc(NC(=O)c3ccccc3)c2)c1 | -27.3%
CCC(CC)C(=O)N1CC(=O)Nc2ccc(C)cc2C1c1ccccc1 (centres unmarked) | -38.1%
O=[N+]([O-])c1ccc(CNc2cccc(Cl)c2)s1 | -28.3%
CCOC(=O)N1CCN(Cc2nc3c(c(=O)[nH]c(=O)n3C)n2CCCc2ccccc2)CC1 | -37.5%
c1c(CC2CCCC2)nnn1C[C@H]1CC[C@@H]([C@@H]2CC[C@H](Cn3cc(CC4CCCC4)nn3)O2)O1 | -57.6%
Cc1ccc(/C=C/C(=O)c2ccccc(=O)c2O)cc1C | -24.6%
COc1ccccc1NC(=O)C1CCOC1=O (centres unmarked) | 15.4%
Cc1ccc2ncnc(NCCCCCC(=O)O)c2c1.Cl | 17.4%
CC1CC(C)CN(CC(=O)c2cccs2)C1 (centres unmarked) | -9.99%
